Experiments:
[1] = system: Madurella mycetomatis MM55; conditions: 7 days
[2] = system: Madurella mycetomatis MM55; experiment: IC90; higher = less potent; conditions: 7 days
[3] = system: Madurella mycetomatis MM55; experiment: percent growth relative to solvent control; higher = less inhibition, active = 20 or less; conditions: 100 µM; 7 days

| Compound | IC50 [1] [µM] | IC90 [2] [µM] | percent growth [3] |
| --- | --- | --- | --- |
| c1coc(CNc2nc(N3CCCCC3)nc3ccccc23)c1 | 10.2 | 15.5 | 1.16% (active) |
| COc1ccc(-c2nnc3ccc(-c4cccc(C(C)C)c4)cn23)cc1OC | 40.6 | 86.2 | 2.59% (active) |
| Cc1ccc(NC(=O)c2nc[nH]c2C(=O)Nc2nc3ccccc3[nH]2)c(C)c1 |  |  | 147% (inactive) |
| CCc1nc2ccc(C(=O)NCc3ccc4c(c3)OCO4)cn2c1N(C)Cc1cccs1 |  |  | 44% (inactive) |
| CCCn1nnc(NC(=O)COc2ccc(C3CCCCC3)cc2)n1 | 65.8 | 94.3 | 2.18% (active) |
| Nc1ncnc2c1ncn2[C@@H]1O[C@H](COS(=O)(=O)NC(=O)c2ccccc2O)[C@@H](O)[C@H]1O |  |  | 60.6% (inactive) |
| COc1ccc(-c2cnc3ccc(NCc4ccc(S(N)(=O)=O)cc4)nn23)cn1 |  |  | 86.7% (inactive) |
| CCCCCCCCCCCCCCCCOP(=O)([O-])OCC[N+](C)(C)C | 59.3 | 90.8 | -0.857% (active) |
| CC(C)(C)n1nc(Cc2ccc(F)c(Cl)c2)c2c(N)ncnc21 | 62 | 93 | 1.18% (active) |
| CC(C(=O)Nc1ccc2oc(-c3ccncc3)nc2c1)c1ccccc1 (stereo not given) |  |  | 77% (inactive) |
| Cc1ccccc1CN1CCC(O)(c2ccc(Cl)c(C(F)(F)F)c2)CC1 | 35.5 | 56.3 | 1.71% (active) |
| O=C(NC1CCCCC1)N1CCN(Cc2ccc3c(c2)OCO3)CC1 |  |  | 74.6% (inactive) |
| C[C@]1(O)C[C@@H](c2nc(-c3ccc4ccc(-c5ccccc5)nc4c3)c3c(N)nccn32)C1 |  |  | 133% (inactive) |

From the supplement of paper PMC5940239
